RAD52 inh: blocks human RAD52 DNA annealing. P43351. recombinant RAD52 DNA annealing, FRET fluorescence. inhibition, % at 18.7 µM. 0.46% of 360,000 active;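 active means every replicate showing at least 50% inhibition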
Target sequence (P43351 whole entry, looked up): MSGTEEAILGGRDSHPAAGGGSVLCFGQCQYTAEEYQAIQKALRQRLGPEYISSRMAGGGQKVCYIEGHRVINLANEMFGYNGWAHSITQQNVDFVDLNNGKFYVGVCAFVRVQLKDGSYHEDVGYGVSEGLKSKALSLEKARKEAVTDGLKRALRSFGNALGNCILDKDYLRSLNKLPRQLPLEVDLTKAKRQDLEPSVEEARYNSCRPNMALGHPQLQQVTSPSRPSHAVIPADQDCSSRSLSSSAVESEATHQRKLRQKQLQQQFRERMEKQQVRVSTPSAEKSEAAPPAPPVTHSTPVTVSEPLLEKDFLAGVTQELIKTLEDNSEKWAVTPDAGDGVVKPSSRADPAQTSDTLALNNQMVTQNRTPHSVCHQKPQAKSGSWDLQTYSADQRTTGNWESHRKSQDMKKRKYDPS
FGF22 binding: FGF22 (human) thermal shift binding; Q9HCT0; recombinant FGF22 thermal shift, SYPRO orange fluorescence; percent of sucrose octasulfate shift, DMSO zero; activity (Tm shift, normalised), % at 9.99 µM; 1.5% of 340,000 active; AID 651658;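 active means mean Tm shift, scaled 0 neutral to 100 positive control, at about 1.3% or above, every replicate too, limit read from the data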
Target sequence (Q9HCT0 whole entry, looked up): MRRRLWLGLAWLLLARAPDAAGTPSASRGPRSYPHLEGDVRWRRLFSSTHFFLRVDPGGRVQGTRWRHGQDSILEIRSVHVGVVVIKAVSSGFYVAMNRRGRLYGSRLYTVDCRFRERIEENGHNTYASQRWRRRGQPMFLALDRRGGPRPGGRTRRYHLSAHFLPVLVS
ERAP1 inh: inhibitors of human ERAP1 aminopeptidase; Q9NZ08; AID 652197; inhibition, % at 10.7 µM; recombinant ERAP1, Leu-AMC fluorescence, 60 min; 0.15% of 340,000 active;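 active means mean replicate inhibition of at least 30%, or all replicates individually reaching that 30% level; inactive means mean below 30% and not every replicate reaching it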
DENV2 CPE rescue: inhibitors of DENV2 cytopathic effect | DENV2-infected cells, cytopathic effect rescue, plate reader | CPE inhibition, % at 9.99 µM | 1.7% of 350,000 active | AID 651640; in the data active means CPE inhibition above about 20%, passing the limit was not always enough; tested in BHK-21 cells
MLL AF4-AF9 inh: MLL-AF4/AF9 protein interaction inhibition | P42568 | AlphaScreen, biotin-AF4 peptide binding to FLAG-AF9 | inhibition, % at 10 µM | 0.47% of 350,000 active;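 active means every replicate reaching a set inhibition limit, whatever the replicate mean, cut at about 25% in these data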
A number is an active result; ! = repeats disagree. Compounds with a hit are over-represented: about 4% of the library has one in this group of screens.

Results for O=C1NC(c2ccccc2)=CC(c2ccccc2O)N1 (centres undefined) ?
RAD52 inh: inactive; FGF22 binding: inactive; ERAP1 inh: inactive; DENV2 CPE rescue: 145.1; MLL AF4-AF9 inh: inactive

How did C[C@H]1CN([C@@H](C)CO)C(=O)c2cc(-c3cccc(C#N)c3)cnc2O[C@H]1CN(C)Cc1ccncc1 do in these assays?
RAD52 inh: inactive; FGF22 binding: inactive; ERAP1 inh: inactive; DENV2 CPE rescue: inactive; MLL AF4-AF9 inh: inactive

Results for O=C(O)[C@H]1[C@H](CO)[C@H]2Cn3c(ccc(C4=CCCCC4)c3=O)[C@H]2N1C(=O)Cc1cccnc1 ?
RAD52 inh: inactive; ERAP1 inh: inactive; DENV2 CPE rescue: inconclusive; MLL AF4-AF9 inh: inactive

How did CN(C)CC(=O)N1[C@@H](C#N)[C@@H](c2ccc(C#CC3CCCC3)cc2)[C@@H]1CO do in these assays?
RAD52 inh: inactive; FGF22 binding: inactive; ERAP1 inh: inactive; DENV2 CPE rescue: 39; MLL AF4-AF9 inh: inactive

How did COc1cccc(S(=O)(=O)Nc2ccc3c(c2)[C@H]2C[C@@H](CC(=O)NC4CCCCC4)O[C@H](CO)[C@H]2O3)c1 do in these assays?
RAD52 inh: 66.9; FGF22 binding: inactive; ERAP1 inh: inactive; DENV2 CPE rescue: inactive; MLL AF4-AF9 inh: inactive

Results for CC(C)CN1C(=O)CN(S(C)(=O)=O)CC1(C)C(=O)NC(C)C (centres undefined) ?
RAD52 inh: inactive; FGF22 binding: inactive; ERAP1 inh: inactive; DENV2 CPE rescue: 27.4

What do the screens show for `C[C@@H]1CN([C@H](C)CO)C(=O)c2cc(Br)cnc2O[C@@H]1CN(C)C(=O)c1ccccc1`?
RAD52 inh: inactive; FGF22 binding: inactive; ERAP1 inh: inactive; DENV2 CPE rescue: 65!; MLL AF4-AF9 inh: inactive

How did CC[C@H](C)[C@H](NC(N)=O)C(=O)NCCc1ccc(OC)c(OC)c1 do in these assays?
RAD52 inh: inactive; FGF22 binding: 43; ERAP1 inh: inactive; DENV2 CPE rescue: inactive; MLL AF4-AF9 inh: inactive

Results for Cc1ccc(-n2c3c(cc(C(=O)NCC(=O)c4ccccc4)c2=O)C(=O)CCC3)cc1 ?
RAD52 inh: inactive; FGF22 binding: inactive; ERAP1 inh: inactive; DENV2 CPE rescue: inactive; MLL AF4-AF9 inh: inactive

How did O=C(C[C@H]1C[C@H]2c3cc(NC(=O)NC4CCCC4)ccc3O[C@H]2[C@@H](CO)O1)NC1CCCC1 do in these assays?
RAD52 inh: inactive; FGF22 binding: inactive; ERAP1 inh: inactive; DENV2 CPE rescue: inactive; MLL AF4-AF9 inh: inactive

Results for COc1ccc2c3c([nH]c2c1)[C@@H](CO)N(C(=O)Nc1cccc(F)c1)CC31CCN(CC2CC2)CC1 ?
RAD52 inh: inactive; FGF22 binding: inactive; ERAP1 inh: inactive; DENV2 CPE rescue: inactive; MLL AF4-AF9 inh: 25.4

How did CCC(=O)N1CC2(C1)[C@H](c1ccc(-c3ccccc3C)cc1)[C@H](CO)N2C(=O)CC do in these assays?
RAD52 inh: inactive; FGF22 binding: inactive; ERAP1 inh: inactive; DENV2 CPE rescue: inactive; MLL AF4-AF9 inh: inactive

Results for O=C(C1CCCCC1)N1CC2(C1)[C@H](c1ccccc1)[C@@H](CO)N2CC1CCCC1 ?
RAD52 inh: inactive; ERAP1 inh: inactive; DENV2 CPE rescue: inactive; MLL AF4-AF9 inh: inactive

What do the screens show for `O=C(C[C@H]1C[C@H]2c3cc(NC(=O)c4cccnc4)ccc3O[C@H]2[C@H](CO)O1)NCc1ccncc1`?
RAD52 inh: inactive; FGF22 binding: inactive; ERAP1 inh: inactive; DENV2 CPE rescue: inactive; MLL AF4-AF9 inh: inactive

Results for Cc1noc(C)c1NC(=O)Nc1ccc2c(c1)C(=O)N([C@H](C)CO)C[C@@H](C)[C@H](CN(C)Cc1ccc(Cl)c(Cl)c1)OCCCC[C@H](C)O2 ?
RAD52 inh: inactive; FGF22 binding: inactive; ERAP1 inh: inactive; DENV2 CPE rescue: 23; MLL AF4-AF9 inh: inactive

How did O=C(CN1CCOCC1)N1CCCCN2[C@H](CO)[C@@H](c3ccc(C#Cc4ccccc4F)cc3)[C@H]2C1 do in these assays?
RAD52 inh: inactive; FGF22 binding: inactive; ERAP1 inh: inactive; DENV2 CPE rescue: 27; MLL AF4-AF9 inh: inactive

How did Cc1noc(C)c1NC(=O)N(C)C[C@@H]1Oc2ccc(NC(=O)NC3CCCCC3)cc2C(=O)N([C@@H](C)CO)C[C@@H]1C do in these assays?
RAD52 inh: inactive; FGF22 binding: inactive; ERAP1 inh: inactive; DENV2 CPE rescue: 34.3; MLL AF4-AF9 inh: inactive

How did NC(=O)CSc1nccn1Cc1ccc(Cl)cc1 do in these assays?
RAD52 inh: inactive; FGF22 binding: inactive; ERAP1 inh: inactive; DENV2 CPE rescue: inactive; MLL AF4-AF9 inh: inactive

How did Cc1c(N=C2C=C(Br)C(=O)C(Br)=C2)c(=O)n(-c2ccccc2)n1C do in these assays?
RAD52 inh: inactive; FGF22 binding: inactive; ERAP1 inh: inactive; DENV2 CPE rescue: inactive; MLL AF4-AF9 inh: inactive

Results for COc1cc(N=Nc2ccc3ccccc3c2)ccc1O ?
RAD52 inh: inactive; FGF22 binding: inactive; ERAP1 inh: inactive; DENV2 CPE rescue: inconclusive; MLL AF4-AF9 inh: 29

Results for O=C(C1CCCCC1)N1CC2(C1)[C@@H](c1ccccc1)[C@@H](CO)N2Cc1nccs1 ?
RAD52 inh: inactive; ERAP1 inh: inactive; DENV2 CPE rescue: 27.9

What do the screens show for `O=C(CCS(=O)(=O)c1ccccc1)OCC(=O)N1CCN(S(=O)(=O)c2ccc(Cl)cc2)CC1`?
RAD52 inh: inactive; FGF22 binding: inactive; ERAP1 inh: inactive; DENV2 CPE rescue: inactive; MLL AF4-AF9 inh: inactive

Results for C[C@@H]1CN([C@H](C)CO)C(=O)c2cccc(NC(=O)Nc3ccccc3)c2O[C@H]1CN(C)C(=O)Nc1ccccc1 ?
RAD52 inh: inactive; FGF22 binding: inactive; ERAP1 inh: inactive; DENV2 CPE rescue: 52; MLL AF4-AF9 inh: inactive

How did Cc1ccc(S(=O)(=O)N(C)C[C@H]2OCCCC[C@@H](C)Oc3ccc(N(C)C)cc3C(=O)N([C@@H](C)CO)C[C@H]2C)cc1 do in these assays?
RAD52 inh: inactive; FGF22 binding: inactive; ERAP1 inh: inactive; DENV2 CPE rescue: inactive; MLL AF4-AF9 inh: inactive

Results for COc1ccc(S(=O)(=O)NNC(=O)C2CC(c3cccnc3)=NO2)cc1 (centres undefined) ?
RAD52 inh: inactive; FGF22 binding: 43.6; ERAP1 inh: inactive; DENV2 CPE rescue: inactive; MLL AF4-AF9 inh: inactive

What do the screens show for `COc1ccccc1-c1ccc2n(c1=O)C[C@H]1[C@H](CO)[C@@H](C(=O)NCc3ccccc3F)N[C@@H]21`?
RAD52 inh: inactive; FGF22 binding: inactive; ERAP1 inh: inactive; DENV2 CPE rescue: inactive; MLL AF4-AF9 inh: inactive

Results for C[C@H](C(=O)N(C)C[C@@H]1OCc2ccccc2-c2ccccc2C(=O)N([C@@H](C)CO)C[C@H]1C)c1ccccc1 ?
RAD52 inh: inactive; FGF22 binding: inactive; ERAP1 inh: inactive; DENV2 CPE rescue: inactive; MLL AF4-AF9 inh: inactive

What do the screens show for `COCC(=O)N(C)C[C@H]1Oc2ncc(-c3ccccc3OC)cc2C(=O)N([C@H](C)CO)C[C@@H]1C`?
RAD52 inh: inactive; FGF22 binding: inactive; ERAP1 inh: inactive; DENV2 CPE rescue: inactive; MLL AF4-AF9 inh: inactive

High-throughput results (PubChem BioAssay)
